Compound activity (PubChem BioAssay)
Kir21 inh = Kir2.1 (mouse) channel inhibition; P35561; HEK293-Kir2.1, FluxOR thallium flux fluorescence; stronger effect = lower value; B-score at 10 µM; actives 0.85% (n = 310,000); AID 1672;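 active = fluorescence ratio B-score at or below minus 3 SD of library scores, with starting-brightness B-score within 2 SD, cut at about -4.2 in these data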;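 also: channel flux triggered by added potassium and thallium sulfate stimulus; B-score of peak minus minimum fluorescence over baseline after thallium stimulus; more negative B-score means stronger Kir2.1 block with less thallium influx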
Target sequence (P35561 whole entry, looked up): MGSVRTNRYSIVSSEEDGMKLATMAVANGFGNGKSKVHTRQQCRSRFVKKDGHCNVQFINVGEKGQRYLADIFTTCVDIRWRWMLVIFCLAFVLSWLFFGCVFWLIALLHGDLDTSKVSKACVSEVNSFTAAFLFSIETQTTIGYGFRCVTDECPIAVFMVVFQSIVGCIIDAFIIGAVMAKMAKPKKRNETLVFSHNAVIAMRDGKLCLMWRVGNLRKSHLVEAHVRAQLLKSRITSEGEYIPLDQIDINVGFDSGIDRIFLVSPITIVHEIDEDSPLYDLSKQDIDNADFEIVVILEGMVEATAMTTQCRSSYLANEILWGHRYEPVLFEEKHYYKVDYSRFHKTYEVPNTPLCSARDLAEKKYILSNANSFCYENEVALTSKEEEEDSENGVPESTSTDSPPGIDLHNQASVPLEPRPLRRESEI
KCNK3 inh = human KCNK3 channel inhibition, primary screen | O14649 | CHO-KCNK3 thallium flux, FluxOR fluorescence; stronger effect = lower value | B-score at 10 µM | actives 0.84% (n = 340,000) | AID 602410;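 active = B-score under library mean minus 4 SD, starting fluorescence ratio at most library mean plus 5 SD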;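 also: more negative B-score means stronger inhibition of thallium flux through KCNK3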
TMEM16A inh = blocks the mouse calcium-activated chloride channel TMEM16A; Q8BHY3; HEK293 TMEM16A/YFP iodide influx fluorescence, ionomycin; normalized B-score (activity score, 25-100; higher = stronger inhibition) at 10 µM; actives 1.2% (n = 310,000); AID 588511;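 active = ratio plate-corrected score three or more library SD toward inhibition, starting fluorescence score within five deviations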;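 also: score derived from kinetic fluorescence span divided by baseline fluorescence per well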
ANO1 activ = activates or potentiates the mouse TMEM16A chloride channel; Q8BHY3; HEK293 TMEM16A/YFP-H148Q/I152L, iodide quench fluorescence; stronger effect = lower value; B-score at 10 µM; actives 0.3% (n = 340,000);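 active = fluorescence-ratio B-score plate-corrected deviation score at least 3 library SD below zero, with starting fluorescence score within 5 deviations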;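 also: channel opened by trigger with iodide after compound preincubation; score built on the fluorescence ratio of max minus min over baseline; more negative score means more quench and so TMEM16A activation or potentiation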
KCNK9 inh = blocks the human KCNK9 two-pore domain potassium channel. Q9NPC2. HEK293 KCNK9, FluxOR thallium flux fluorescence; stronger effect = lower value. B-score at 10 µM. actives 1.2% (n = 310,000). AID 488922;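 active = ratio B-score over 3 SD below the library mean, with starting fluorescence within 5 SD of its mean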;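 also: negative B-score means less thallium flux so channel inhibition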
The depositor's hits bear a star. This is a sample that favours compounds with a hit; in the whole collection about 3.5% have one here.

How did CC(Sc1nnc(Cn2c(=O)sc3ccccc32)n1C)c1ccccc1 (configuration not stated) do in these assays?
Kir21 inh: -4.2*; KCNK3 inh: inactive; TMEM16A inh: inactive; ANO1 activ: inactive; KCNK9 inh: inactive

Results for Cc1nc(SCC(=O)N2c3ccccc3NC(=O)CC2C)c2c(C)c(C)sc2n1 (configuration not stated) ?
KCNK3 inh: inactive; ANO1 activ: inactive

How did CSc1nc(C)cc(C)c1S(=O)(=O)c1ccccc1C do in these assays?
Kir21 inh: -3.6; KCNK3 inh: inactive; TMEM16A inh: inactive; ANO1 activ: inactive; KCNK9 inh: inactive

What do the screens show for `Brc1ccccc1OCCOCCOc1cccc2cccnc12`?
Kir21 inh: -4.5*; KCNK3 inh: inactive; TMEM16A inh: inactive; ANO1 activ: inactive; KCNK9 inh: inactive

How did COc1cnn(Cc2ccccc2)c(=O)c1SCc1ccccc1 do in these assays?
Kir21 inh: -4.7*; KCNK3 inh: inactive; TMEM16A inh: inactive; ANO1 activ: inactive; KCNK9 inh: inactive

How did COc1ccccc1N1CCN(CC(=O)Nc2c(C)n(C)n(-c3ccccc3)c2=O)CC1 do in these assays?
Kir21 inh: -0.23; KCNK3 inh: inactive; TMEM16A inh: inactive; ANO1 activ: inactive; KCNK9 inh: inactive

Results for Nc1ccc(S(=O)(=O)N2CCCc3ccccc32)cc1 ?
Kir21 inh: -5.7*; KCNK3 inh: inactive; TMEM16A inh: inactive; ANO1 activ: inactive; KCNK9 inh: inactive

How did CCOC(=O)C1(Cc2cccc(OC)c2)CCN(C/C=C/c2ccccc2)CC1 do in these assays?
Kir21 inh: -2.5; KCNK3 inh: inactive; TMEM16A inh: inactive; ANO1 activ: inactive; KCNK9 inh: inactive

Results for Cc1ccc(C)c(N2CCN(C(=O)CCc3nc(-c4ccccc4)no3)CC2)c1 ?
KCNK3 inh: inactive

What do the screens show for `O=C(NC(Nc1nc2ccc([N+](=O)[O-])cc2s1)(C(F)(F)F)C(F)(F)F)c1ccccc1Cl`?
Kir21 inh: -5*; KCNK3 inh: inactive; TMEM16A inh: 100*; ANO1 activ: inactive; KCNK9 inh: inactive

What do the screens show for `CC(C)c1cc(C(=O)N2CCN(C(c3ccccc3)c3ccccc3)CC2)no1`?
Kir21 inh: -0.63; KCNK3 inh: inactive; TMEM16A inh: inactive; ANO1 activ: inactive; KCNK9 inh: -7.9*

Results for Cc1c(C)n(C)c2ccc(C(=O)NCCCN3CCN(c4ccccc4F)CC3)cc12 ?
Kir21 inh: -0.28; KCNK3 inh: inactive; TMEM16A inh: inactive; ANO1 activ: inactive; KCNK9 inh: inactive

What do the screens show for `Cc1cc(O)c(C(C)C)cc1NC(=O)Nc1ccc([N+](=O)[O-])cc1`?
KCNK3 inh: -10*; ANO1 activ: inactive

How did Cc1ccc(N2C(=O)[C@@H]3C(c4cccnc4)=NO[C@@H]3C2=O)c(C)c1 do in these assays?
Kir21 inh: -0.53; KCNK3 inh: inactive; TMEM16A inh: 25*; ANO1 activ: inactive; KCNK9 inh: inactive

Results for Cc1ccc(C(=O)CC(=O)COc2ccc(Cl)cc2C)cc1 ?
Kir21 inh: -0.34; KCNK3 inh: inactive; TMEM16A inh: inactive; ANO1 activ: inactive; KCNK9 inh: inactive

Results for Cc1ccc(CNCC(O)c2ccccc2)s1 (configuration not stated) ?
Kir21 inh: -5.3*; KCNK3 inh: inactive; TMEM16A inh: inactive; ANO1 activ: inactive; KCNK9 inh: inactive

How did Cc1ccccc1OCCC(=O)OCC(=O)c1c(N)n(CC(C)C)c(=O)n(C)c1=O do in these assays?
Kir21 inh: 0.06; KCNK3 inh: inactive; TMEM16A inh: inactive; ANO1 activ: inactive; KCNK9 inh: inactive

What do the screens show for `CCOc1ccccc1OCCCOc1ccc(C)cc1Br`?
Kir21 inh: -1.9; KCNK3 inh: inactive; TMEM16A inh: inactive; ANO1 activ: inactive; KCNK9 inh: inactive

How did CCOC(=O)c1nn(-c2ccc(OCC)cc2)c2nc(-c3ccco3)c(C#N)c(=O)n12 do in these assays?
Kir21 inh: 1.3; KCNK3 inh: inactive; TMEM16A inh: inactive; ANO1 activ: inactive; KCNK9 inh: inactive

Results for COc1cc(OC)cc(C(=O)NCCS(=O)(=O)N2CCN(Cc3ccccc3)CC2)c1 ?
Kir21 inh: 0; KCNK3 inh: inactive; TMEM16A inh: inactive; ANO1 activ: inactive; KCNK9 inh: inactive

What do the screens show for `O=C(NCc1nnnn1-c1ccc(F)cc1)c1ccc([N+](=O)[O-])o1`?
Kir21 inh: -2.5; KCNK3 inh: inactive; TMEM16A inh: inactive; ANO1 activ: inactive; KCNK9 inh: inactive

Results for COc1ccc(S(=O)(=O)Nc2cc(C(C)C)c(O)cc2C)cc1 ?
Kir21 inh: -1.3; KCNK3 inh: inactive; TMEM16A inh: inactive; ANO1 activ: inactive; KCNK9 inh: inactive

Results for COc1ccc(Br)cc1CN(C)CC(=O)Nc1cc(Cl)ccc1Cl ?
Kir21 inh: -5.7*; KCNK3 inh: inactive; TMEM16A inh: inactive; ANO1 activ: inactive; KCNK9 inh: inactive

What do the screens show for `Cn1c(Sc2ccccc2Cl)c(C=O)c2ccccc21`?
Kir21 inh: -1.4; KCNK3 inh: inactive; TMEM16A inh: 100*; ANO1 activ: inactive; KCNK9 inh: inactive

What do the screens show for `COc1ccccc1N(Cc1cc(=O)[nH]c2ccccc12)C(=O)c1ccc([N+](=O)[O-])cc1`?
Kir21 inh: -2.3; KCNK3 inh: inactive; TMEM16A inh: inactive; ANO1 activ: inactive; KCNK9 inh: inactive

What do the screens show for `Cc1c(CC(=O)O)c(=O)oc2c(C)c(OCc3nn[nH]n3)ccc12`?
Kir21 inh: -0.2; KCNK3 inh: inactive; TMEM16A inh: inactive; ANO1 activ: -4.9*; KCNK9 inh: inactive

What do the screens show for `Cc1onc(-c2ccccc2Cl)c1C(O)c1ccc(F)cc1` (configuration not stated)?
Kir21 inh: -3.4; KCNK3 inh: inactive; TMEM16A inh: inactive; ANO1 activ: inactive; KCNK9 inh: inactive

How did Cc1cc(C)n(C(C[N+](=O)[O-])c2ccc(Cl)cc2)n1 (configuration not stated) do in these assays?
Kir21 inh: -5.2*; KCNK3 inh: inactive; TMEM16A inh: inactive; ANO1 activ: inactive; KCNK9 inh: inactive

Results for CCn1c(SCC(=O)N2CCCc3ccccc32)nc2ccccc2c1=O ?
Kir21 inh: -3; KCNK3 inh: inactive; TMEM16A inh: inactive; ANO1 activ: inactive; KCNK9 inh: inactive

What do the screens show for `COc1cc(CNCCc2ccccc2)cc(Cl)c1OCc1ccccc1`?
Kir21 inh: -13*; KCNK3 inh: inactive; TMEM16A inh: inactive; ANO1 activ: inactive; KCNK9 inh: inactive

Results for Fc1ccc(CNCCC(Cc2ccccc2)c2ccco2)cc1 (configuration not stated) ?
Kir21 inh: -15*; KCNK3 inh: inactive; TMEM16A inh: inactive; ANO1 activ: inactive; KCNK9 inh: inactive
